Screening data: PubChem BioAssay, several laboratories
PGE2 EP2 inh – inhibitors of human EP2 prostaglandin E2 receptor. C6 glioma cells expressing human EP2, cAMP TR-FRET; cells stimulated with saturating PGE2. inhibition, % at 25 µM. 0.52% of 260,000 active. AID 1422;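 active = percent inhibition above 40 after rounding to a whole number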;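 also: rat C6 glioma host cells with rolipram phosphodiesterase inhibitor present; the protocol text gives 20 µM as final concentration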
Target sequence (P43116 whole entry, looked up): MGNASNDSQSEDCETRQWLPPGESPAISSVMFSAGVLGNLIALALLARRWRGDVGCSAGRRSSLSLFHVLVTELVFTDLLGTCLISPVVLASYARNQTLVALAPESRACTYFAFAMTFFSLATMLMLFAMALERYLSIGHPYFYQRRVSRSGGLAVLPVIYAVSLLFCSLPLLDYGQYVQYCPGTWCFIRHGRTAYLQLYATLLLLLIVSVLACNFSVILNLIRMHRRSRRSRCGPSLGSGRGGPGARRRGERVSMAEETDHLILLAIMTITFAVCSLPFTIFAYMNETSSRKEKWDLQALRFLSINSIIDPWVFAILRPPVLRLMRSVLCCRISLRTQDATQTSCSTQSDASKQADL
EP2 mod – EP2 receptor (human) modulation. EP2-expressing cells, cAMP HTRF FRET, PGE2 co-stimulation. induction, % at 25 µM. 0.83% of 260,000 active;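 active = compounds whose cAMP rise, as percent of the full-agonist control response, exceeds 60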;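 also: rat C6 glioma line stably carrying human EP2 under a CMV promoter; the protocol text gives 20 µM as final concentration; 100% = response of wells given 1 µM PGE2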
S1P3 antag – antagonists of human S1P3 receptor | 0.27% of 170,000 active | Q99500 | inhibition, % at 4.98 µM | CHO S1P3 NFAT-BLA reporter, FRET fluorescence, antagonist mode;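 active = inhibition above the plate cutoff, the mean inhibition of test wells on that plate plus 3 SD, cut at about 28% in these data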;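 also: cells challenged with S1P at its EC80 of 0.8 µM; blue over green emission ratio from cleaved BLA substrate after 4 h stimulation; 0% = S1P-stimulated wells and 100% = unstimulated DMSO-only wells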
KCC2 mod – modulators of human KCC2 chloride dependent transport | 2.2% of 190,000 active | B-score of Tl+ flux slope (higher = more flux/activation; lower = inhibition) at 10 µM | KCC2 cells, thallium flux FluoZin-2 fluorescence | Q9H2X9 | AID 1456;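 active = thallium flux slope and its plate-corrected score both differing from the plate sample mean at a set confidence after two filtering rounds, in either direction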;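 also: slope of fluorescence scaled to starting intensity during 10 to 20 s after thallium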
KCC2 secondary – confirmation of human KCC2 transport modulators; shares compounds with KCC2 mod; 15% of 3,700 active; normalised thallium flux (F/F0 slope) at 10 µM; AID 1713; HEK293-KCC2, thallium flux, FluoZin2 fluorescence; hits give high values;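 active = thallium flux slope above the same plate's solvent-only control mean plus 3 SD; inconclusive = the two replicate wells disagree; inactive = no significant difference from solvent-only control wells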
KCC2 bumet counter – thallium flux despite bumetanide block in KCC2 cells, secondary assay 3. shares compounds with KCC2 mod. HEK293-KCC2 + bumetanide/ouabain, thallium flux FluoZin2; hits give high values. normalized thallium flux at 10 µM. 49% of 3,700 active. AID 1714;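 active = thallium entry rate above the same plate's blocked-transporter control wells by more than 3 SD; inconclusive = the two repeat wells disagree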;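 also: raw slope of fluorescence over initial fluorescence between 10 and 20 s after thallium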
KCC2 secondary2 – confirmation of human KCC2 transport modulators; normalized thallium flux at 10 µM; 23% of 3,700 active; shares compounds with KCC2 mod; HEK293-KCC2, thallium flux FluoZin2 fluorescence; actives lie on both sides; F/F0 rise rate, 10–20 s post-thallium;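 active = thallium flux slope more than 3 SD above or below the plate's solvent-only control mean, mostly below; inconclusive = the two repeat wells disagreed; inactive = no significant shift from solvent-only controls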;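 also: raw slope with 0.1% DMSO as baseline and bumetanide as block control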
HEK counter1 – parental HEK flux effect, counter-screen. thallium flux rate (normalised fluorescence) at 10 µM. HEK293 parental cells, thallium flux FluoZin2, ouabain; baseline-ratio fluorescence slope, 10–20 s after thallium. shares compounds with KCC2 mod. 46% of 3,700 active;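 active = thallium flux rate significantly above the same plate's solvent-only control wells, beyond their mean plus 3 SD; inconclusive = the two replicate wells gave conflicting results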
KCC2 retest ouab – confirmation of human KCC2 modulators with ouabain; raw Tl+ flux slope (below DMSO = inhibition, above = activation) at 10 µM; AID 1717; 48% of 3,700 active; HEK293-KCC2, thallium flux FluoZin2 fluorescence; bidirectional: low = inhibitor, high = activator; shares compounds with KCC2 mod;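 active = thallium flux slope beyond 3 SD from same-plate DMSO control mean in most replicates, usually higher, sometimes lower; inconclusive = repeat tests gave conflicting results; inactive = no significant difference from controls in most replicates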;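 also: slope of initial-normalized fluorescence between seconds 10 and 20 after thallium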
HEK293 Tl flux2 – parental HEK flux effect, counter-screen 2; HEK293 parental, thallium flux FluoZin-2 fluorescence slope; 33% of 3,700 active; thallium flux slope at 10 µM; shares compounds with KCC2 mod;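 active = thallium flux slope above the same plate's solvent-control mean plus 3 SD in both duplicate wells; inconclusive = duplicate wells that disagreed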;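 also: run without ouabain in cells lacking the KCC2 cotransporter; slope of fluorescence scaled to its starting value between 10 and 20 s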
* = called active by the depositor; ? = inconclusive; . = no result shown. An excerpt weighted towards active compounds, which were near 3.1% of everything screened.

SMILES	PGE2 EP2 inh	EP2 mod	S1P3 antag	KCC2 mod	KCC2 secondary	KCC2 bumet counter	KCC2 secondary2	HEK counter1	KCC2 retest ouab	HEK293 Tl flux2
COc1ccccc1C(=O)NC(=S)N1CCc2ccccc21	9	22	5	6.5*	0.0097	0.019*	0.03	0.0085*	?	0.0094
COC(=O)c1sccc1NC(=O)c1ccccc1	0	-24	-9	-0.42	.	.	.	.	.	.
Cc1cc(O)c(C=O)c2c1C(=O)Oc1c(CO)c(O)c3c(c1O2)C(O)OC3=O (configuration not stated)	11	-9	-11	0.21	.	.	.	.	.	.
Cc1cc(C=C2C(=O)c3ccccc3C2=O)c(C)n1-c1cccc(C(=O)O)c1	9	-33	5	-5.4*	0.014	?	0.02*	0.0056*	0.01*	0.0083
CCc1cccc(C)c1NC(=O)CN1CCOCC1	8	-4	.	.	.	.	.	.	.	.
OC(CN1CCN(c2ccc(F)cc2)CC1)c1ccc2c(c1)OCCCO2 (configuration not stated)	9	-19	.	.	.	.	.	.	.	.
CCCn1c(SCC(=O)Nc2ccc(C)cc2)nnc1-c1ccoc1C	7	4	.	.	.	.	.	.	.	.
O=C(N/N=C/c1ccc(-c2cccc([N+](=O)[O-])c2)o1)c1ccccc1O	6	-70	-7	3.4*	0.011	0.024*	0.038	0.012*	0.032*	?
CC1CCCCN1C(=O)/C=C/c1ccccc1[N+](=O)[O-] (configuration not stated)	4	-8	-46	.	.	.	.	.	.	.
CCOc1cc(Br)ccc1S(=O)(=O)NCc1ccccc1	.	-41	.	.	0.007	0.0051	0.024*	0.0074	0.016*	0.01
Nc1ccc(C(=O)Nc2nc3ccccc3s2)cc1	24	-13	.	-3.6*	0.0082	0.0065	0.033	0.0076	0.019	0.011
CC(/C=C1\SC(=S)N(NS(=O)(=O)c2ccc(C)cc2)C1=O)=C\c1ccccc1	11	-6	-6	99*	0.0065	0.1*	0.072*	0.083*	0.08*	0.071*
Cc1ccc(C)c(N(CC(=O)NCC2CCCO2)S(C)(=O)=O)c1 (configuration not stated)	7	-30	.	.	.	.	.	.	.	.
Cc1ccc2oc(=O)n(CC(=O)NCC3CCN(C(C)C)CC3)c2c1	8	-34	.	.	.	.	.	.	.	.
CC(=O)Nc1cccc(C(=O)N/N=C/c2ccc(C)o2)c1	12	-1	-5	-0.44	.	.	.	.	.	.
Cc1ccc2cccc(OCC(=O)Nc3ccc4c(c3)OCO4)c2n1	3	-46	2	-5.9*	?	0.006	0.029	0.0062	0.014*	0.01
Cc1ccc(S(=O)(=O)NCc2ccc(C(=O)N3CCN(Cc4ccccc4)CC3)cc2)cc1	-4	29	.	-2.6*	0.0061	?	0.027*	0.0072	?	0.01
Cc1oc(-c2nc3ccccc3n2C)cc1C(=O)c1ccccc1	10	-10	15	-2.9*	0.0063	0.0051	0.032	0.0036	0.014*	0.011
CC(C)Cn1c(=S)[nH]c2cc(Cl)ccc21	7	3	-24	92*	?	0.097*	?	0.083*	0.078*	0.063*
O=c1oc2ccccc2c(O)c1/C=N/c1ncccn1	7	.	-13	.	.	.	.	.	.	.
